From PubChem BioAssay AID1209 (Sanford-Burnham Center for Chemical Genomics, 2008)
Among all 190,000 compounds or so, about 810 (0.43%) were called active. What follows is part of a selection rich in actives, with near analogues and random picks from the rest. A number with no mark means an inactive call. Cut-off read from the data, not from the text of the source: active = inhibition above about 50%; inactive = the rest.

What follows are compounds tested against Mannose-6-phosphate isomerase (Homo sapiens) (UniProt P34949) (assay: inhibitors of human PMI, primary screen, biochemical, fluorescence intensity, coupled assay (AID 1209;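 note: plate controls were DMSO vehicle for no effect and wells lacking substrate for full effect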)). Conditions: purified PMI enzyme, at 20 µM, hits give high values.
Sequence of Mannose-6-phosphate isomerase (Homo sapiens) (P34949 whole entry, looked up): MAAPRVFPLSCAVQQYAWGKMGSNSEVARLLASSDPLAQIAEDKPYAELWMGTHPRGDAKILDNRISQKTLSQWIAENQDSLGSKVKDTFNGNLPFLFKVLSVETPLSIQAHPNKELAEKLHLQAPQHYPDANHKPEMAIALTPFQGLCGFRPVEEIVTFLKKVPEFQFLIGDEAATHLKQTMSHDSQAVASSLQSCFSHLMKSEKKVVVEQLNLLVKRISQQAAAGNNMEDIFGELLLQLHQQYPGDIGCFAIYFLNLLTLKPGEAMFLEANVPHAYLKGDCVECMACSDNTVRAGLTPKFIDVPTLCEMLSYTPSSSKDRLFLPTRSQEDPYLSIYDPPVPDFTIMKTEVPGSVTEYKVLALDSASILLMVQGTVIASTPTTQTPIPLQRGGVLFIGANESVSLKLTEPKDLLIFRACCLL
`O=C(OCc1cnc(Cl)s1)c1cccc(Cl)c1` gave an inhibition of 10.3%.
`Cc1cc(C)c(S(=O)(=O)Nc2ccc(O)c(Sc3ncn[nH]3)c2)c(C)c1` was tested, and the inhibition was 6.8%.
With `CCCOc1ccc(C(=O)CCN2CCN(C(=O)OCC)CC2)cc1` the inhibition was -7.1%.
`CC1(C)Cc2c(sc(N)c2C#N)C(C)(C)N1` showed an inhibition of 11.6%.
In the case of `COc1ccc(OCC(=O)N/N=C(\C)c2cc3ccccc3o2)cc1`, the inhibition was 4.9%.
In the case of `COc1cc(CNc2ccc(N3CCCC3)cc2)ccc1OCc1ccccc1F`, the inhibition was 29.9%.
`O=C(/N=C1\NC(=O)C(F)(C(F)(F)F)S1)NC1CCCCC1` (stereo not drawn) was tested, and the inhibition was 74.7% (active).
For `COc1cccc(CNC(=O)CCC2CCCN(C3CCOCC3)C2)c1` (stereo not drawn), the inhibition was 5.9%.
`CCOc1cc(-c2nc(-c3ccccc3)c(-c3cc([N+](=O)[O-])ccc3C)[nH]2)ccc1O` gave an inhibition of 14.4%.
In the case of `OC(CNCc1ccccc1)Cn1ccc2ccccc21` (stereo not drawn), the inhibition was -1.3%.
Compound `Cc1ccc(C)c(NC(=O)CSc2nnc(C)c(=O)n2N)c1` has an inhibition of -3%.
Work on `Oc1oc(C=Nc2ccc(F)cc2F)c2ccccc12` yielded an inhibition of -80.8%.
`CCN(CC)C(=O)C1=C(C)NC(=S)NC1c1cccs1` (stereo not drawn) gave an inhibition of -9%.
Compound `CC(=O)N1c2ccccc2C(C)(C)C2CCC(C)CC21` (stereo not drawn) has an inhibition of 0.8%.
`CCNS(=O)(=O)c1ccc(NC(=S)NCc2ccco2)cc1` was tested, and the inhibition was 35.3%.
`Cc1nc([N+](=O)[O-])nn1C12CC3CC(CC(Br)(C3)C1)C2` was tested, and the inhibition was 75% (active).
`COc1ccccc1/C=N/Nc1cc(N(C)C)nc(N(C)C)n1` was tested, and the inhibition was 60.4% (active).
With `c1csc(-c2nn3c(C4COc5ccccc5O4)nnc3s2)c1` (stereo not drawn) the inhibition was 37.9%.
`CCOCC(=O)Nc1nc2ccc(OCC)cc2s1` showed an inhibition of -3%.
In the case of `Cc1nc2ccc(NC(=O)c3ccc(S(=O)(=O)N4CCOCC4)cc3)cc2s1`, the inhibition was 1.9%.
For `CCOC(=O)c1sc(NC(=O)c2ccncc2)c(C#N)c1C`, the inhibition was 49.3%.
For `CCCCn1cnc(C(=O)OCC)c1N`, the inhibition was -3.8%.
Compound `NCCCC[C@@H]1NC(=O)[C@H](CCC(=O)O)NC(=O)c2cc([N+](=O)[O-])cc(I)c2OCC[C@@H](C(N)=O)NC1=O` has an inhibition of -36.4%.
For `COc1ccc(N2C(=O)CC(Sc3ncn[nH]3)C2=O)c(OC)c1` (stereo not drawn), the inhibition was 73.4% (active).
For `C/C(=N\N=C(N)N)c1cccc(Cl)c1`, the inhibition was 11.7%.
Compound `CC(C)C[C@H](NS(=O)(=O)c1ccc(Br)cc1)C(=O)O` has an inhibition of 5.2%.
Work on `CC1CN(S(=O)(=O)c2cccs2)CC(C)O1` (stereo not drawn) yielded an inhibition of -2.4%.
`O=C(CN1C(=O)COc2ccccc21)NCCCN1CCN(Cc2ccccc2)CC1` gave an inhibition of 4.6%.
In the case of `CN(CCO)c1nc(N)c2c(N)nc3c(c2c1C#N)CC(=O)N3C1CCCC1`, the inhibition was 64% (active).
`CCN(CC)S(=O)(=O)c1ccc(N2CCOCC2)c(NC(=O)c2cc(-c3ccccn3)nc3ccccc23)c1` showed an inhibition of 15.6%.
`CCn1c(N)c(C(=O)N2CCOCC2)sc1=S` gave an inhibition of 8.6%.
`CCOc1ncccc1C(=O)OCC(=O)c1cc(OC)ccc1OC` was tested, and the inhibition was -1.1%.
In the case of `CC(NC(=O)NC12CC3CC(CC(C3)C1)C2)c1ccc2c(c1)OCO2` (stereo not drawn), the inhibition was -7.3%.
`Cc1ccc(C)c(C(=O)NC2CC(C)(C)NC(C)(C)C2)c1` was tested, and the inhibition was 2.7%.
In the case of `COc1ccc(-c2oc3cc(OC)c(O)c(OC)c3c(=O)c2OC)cc1O`, the inhibition was 3.4%.
For `Cc1conc1NC(c1cccs1)c1ccc2cccnc2c1O` (stereo not drawn), the inhibition was 13%.
In the case of `C(=Nc1cccc2c(N=Cc3ccco3)cccc12)c1ccco1`, the inhibition was 82.9% (active).
For `CCOC(=O)c1c(NC(=O)CCl)sc(C(=O)N(CC)CC)c1C`, the inhibition was -11.1%.
With `CC(=O)C1=C(c2ccc(Br)cc2)C(=O)c2ccccc2C1=O` the inhibition was 80.3% (active).
`Cc1cc(N=Cc2c(O)ccc3ccccc23)no1` was tested, and the inhibition was 43.9%.
`CCCn1nnnc1NC(=O)c1cc(Br)ccc1OC` was tested, and the inhibition was 0.2%.
In the case of `O=C(NC1CCCCCC1)C(=S)N1CCOCC1`, the inhibition was 61.8% (active).
With `Cc1cc(C(=O)O)c(S(C)(=O)=O)s1` the inhibition was -0.9%.
Work on `CN1CCC(N(C)C(=S)Nc2ccc(SC(F)F)cc2)CC1` yielded an inhibition of -2%.
With `Cn1c(SCC(=O)N=Nc2c(O)[nH]c3ccccc23)nc2ccccc21` the inhibition was 3.1%.
`CC1=NN(c2ccc(S(=O)(=O)O)cc2C)C(=O)C1` was tested, and the inhibition was -63.6%.
In the case of `O=C(Nc1cc(N2CCOCC2)ncn1)c1ccc(F)cc1`, the inhibition was 5.3%.
Compound `CCC[n+]1c(C)sc2c3c(ccc21)CCCC3` has an inhibition of 22.9%.
In the case of `CCC(=O)N1c2ccccc2NC2=C(C(=O)CC(C)(C)C2)C1c1cccnc1` (stereo not drawn), the inhibition was 7.2%.
`COc1ccc(CNC(=O)c2cccc3c2C(=O)N(Cc2cccnc2)C3)cc1` was tested, and the inhibition was 4.4%.
With `Cc1ccc(-c2nnc(SCC(=O)N/N=C/c3ccccc3C(=O)O)n2-c2ccccc2)cc1` the inhibition was -2.4%.
In the case of `CSc1ccc(/C=C/C(=O)c2ccc(NC(=O)Cc3ccccc3)cc2)cc1`, the inhibition was 15.3%.
`COc1ccccc1-c1nnc(NC(=O)C(C)Sc2nncn2C)s1` (stereo not drawn) gave an inhibition of -2.1%.
For `Cc1ccc2c(c1)cc(CN(Cc1ccco1)S(=O)(=O)c1ccccc1)c1nnnn12`, the inhibition was 72.3% (active).
Work on `CCc1ccc(NC(=S)NCc2ccccc2)cc1` yielded an inhibition of -2.6%.
Compound `CCn1c(C)nc2cc(C(=O)N/N=C/c3ccccc3C)ccc21` has an inhibition of -4.6%.
In the case of `NNC(=O)c1cccc(O)c1`, the inhibition was 10%.
In the case of `CC(C)(C)c1nn(-c2ccccc2)c2nc(Cl)c(C=O)cc12`, the inhibition was -1.5%.
For `CCC(C)/C(C)=N/NC(=O)c1ccc(COc2ccc(Cl)c(C)c2)cc1` (stereo not drawn), the inhibition was 13.9%.
With `NC(=O)[C@@H]1CCNc2c(I)cc([N+](=O)[O-])cc2C(=O)N[C@@H](CO)C(=O)N[C@@H](Cc2ccc(O)cc2)C(=O)N1` the inhibition was -42.9%.
In the case of `CN=c1scc(-c2ccccc2F)n1/N=C/c1ccc(O)c(O)c1O`, the inhibition was 70.6% (active).
With `Cc1ccc(C(=O)c2ccccc2C(=O)OCC(=O)NCC2CCCO2)cc1` (stereo not drawn) the inhibition was 1.4%.
With `O=C1NC(=S)S/C1=C/c1ccc(N2CCOCC2)o1` the inhibition was -25.3%.
